Assay outcomes (PubChem BioAssay)
Hits are enriched below; roughly 1.4% of the tested compounds scored in any of these assays.
RAD54 branch: RAD54 (human) branch migration inhibition; RAD54 Holliday junction branch migration, FAM/BHQ fluorescence; inhibition, % at 10.4 µM; 360,000 tested, 0.14% active; Q92698; AID 602329;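 active = mean normalized replicate activity at least 40 and at least half of replicates scoring 40 or more; inconclusive = only one of the two criteria met; inactive = mean below 40 and under half of replicates reaching 40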;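 also: 0% = median of neutral control wells and 100% = median of positive control wells; inhibitors cause a drop in the FAM fluorescence signal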
AF4-AF9 inh: blocks AF4 peptide binding to human AF9; P42568; AlphaScreen, biotin-AF4 peptide binding to FLAG-AF9; inhibition, % at 10 µM; 350,000 tested, 0.47% active;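 active = every replicate reaching a set inhibition limit, whatever the replicate mean, cut at about 25% in these data; inconclusive = mean inhibition reaches that limit but some replicates miss it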;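 also: 0% = plate neutral control median and 100% = total signal loss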
PGC1a acetyl inh: PGC1a acetylation modulation, inhibitor mode; U2OS PGC1a acetylation, AlphaScreen anti-acetyl-lysine; with virally co-expressed GCN5 acetyltransferase; inhibition, % at 15.6 µM; 350,000 tested, 0.17% active; AID 651687;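 active = every replicate shows inhibition of at least 40%; inconclusive = mean inhibition at least 40% but some replicate below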;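 also: 0% = neutral control wells and 100% = positive control wells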
ERAP1 inh: inhibitors of human ERAP1 aminopeptidase | 340,000 tested, 0.15% active | AID 652197 | recombinant ERAP1, Leu-AMC fluorescence, 60 min | inhibition, % at 10.7 µM;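 active = mean replicate inhibition of at least 30%, or all replicates individually reaching that 30% level; inactive = mean below 30% and not every replicate reaching it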;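 also: 0% = neutral control wells and 100% = L-leucinethiol positive control wells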
Target sequence (Q9NZ08 whole entry, looked up): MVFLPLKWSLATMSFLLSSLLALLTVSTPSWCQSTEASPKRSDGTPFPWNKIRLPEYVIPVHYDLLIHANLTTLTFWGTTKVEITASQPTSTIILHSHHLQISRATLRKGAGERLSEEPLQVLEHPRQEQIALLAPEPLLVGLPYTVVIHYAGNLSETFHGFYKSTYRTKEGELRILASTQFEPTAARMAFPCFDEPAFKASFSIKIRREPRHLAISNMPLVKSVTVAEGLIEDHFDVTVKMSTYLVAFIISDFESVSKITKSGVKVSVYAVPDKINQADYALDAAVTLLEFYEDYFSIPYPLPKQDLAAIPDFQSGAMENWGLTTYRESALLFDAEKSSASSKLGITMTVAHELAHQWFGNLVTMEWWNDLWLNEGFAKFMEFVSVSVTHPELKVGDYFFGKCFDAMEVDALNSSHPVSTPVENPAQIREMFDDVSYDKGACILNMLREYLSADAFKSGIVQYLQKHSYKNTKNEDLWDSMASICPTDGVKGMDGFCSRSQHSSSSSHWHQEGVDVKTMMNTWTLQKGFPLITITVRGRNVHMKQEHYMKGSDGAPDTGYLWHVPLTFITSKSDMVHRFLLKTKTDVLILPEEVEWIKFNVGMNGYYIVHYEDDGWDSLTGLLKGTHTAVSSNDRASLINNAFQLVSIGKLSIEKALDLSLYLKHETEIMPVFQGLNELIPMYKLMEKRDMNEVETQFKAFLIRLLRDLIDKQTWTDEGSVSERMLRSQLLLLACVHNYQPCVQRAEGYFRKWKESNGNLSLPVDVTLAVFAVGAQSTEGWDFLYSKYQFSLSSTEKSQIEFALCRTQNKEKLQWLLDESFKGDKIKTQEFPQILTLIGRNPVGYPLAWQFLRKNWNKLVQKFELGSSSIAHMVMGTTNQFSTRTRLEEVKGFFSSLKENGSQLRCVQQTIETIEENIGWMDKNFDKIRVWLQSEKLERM
RAD52 inh: RAD52 (human) annealing inhibition. P43351. recombinant RAD52 DNA annealing, FRET fluorescence. inhibition, % at 18.7 µM. 360,000 tested, 0.46% active. AID 651710;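 active = every replicate showing at least 50% inhibition; inconclusive = mean inhibition at least 50% but not in every replicate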
INS-1E GSIS act: GLuc luminescence reporter in INS-1E cells, primary screen for activators of glucose-dependent secretion of insulin | 370,000 tested, 0.61% active | AID 743287 | INS-1E GLuc reporter insulin secretion, 2-3 h | activation, % at 16.6 µM;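 active = lowest replicate activation of at least 40%, so every replicate reaches that level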;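 also: 0% = median of neutral control wells and 100% = median of IBMX positive control wells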
* marks the source's active call; other numbers are inactive results; ? = inconclusive; nt = no result given; ! = repeats disagree.

SMILES	RAD54 branch	AF4-AF9 inh	PGC1a acetyl inh	ERAP1 inh	RAD52 inh	INS-1E GSIS act
O=C(/C=C/c1ccccc1)CCN1CCOCC1	nt	-5	-6	2	-2	52*
COC(=O)C1=CN(Cc2ccc(OC)c(OC)c2)C=C(C(=O)OC)C1c1cccc(O)c1	4	-22	74*	-146	-31	15
CC(=O)Nc1nc(C)c(-c2csc(Nc3cccc([N+](=O)[O-])c3)n2)s1	2	nt	-4	nt	nt	134*
O=C(NCC1CCCCC1)[C@H]1[C@H](CO)[C@H]2Cn3c(cccc3=O)[C@@H]1N2CCc1ccccc1	2	1	nt	0	-4	-9
CC(C)NC(=O)N(C)C[C@H]1OCCCC[C@H](C)Oc2ccc(NC(=O)Nc3cccc4ccccc34)cc2C(=O)N([C@H](C)CO)C[C@H]1C	nt	nt	nt	nt	nt	9
CCOc1ncccc1C(=O)NCc1cccc(OC)c1	-11	nt	18	nt	nt	88*
Cc1cccc2c(N)c3c(nc12)CCCC3 (tested in a mixture with another compound)	17	-2	nt	nt	-11	28
CN(C)CCCN(C(=O)c1ccco1)c1nc2ccc(Cl)cc2s1	23	12	-11	7	38	-6
C[C@@H]1CCCCO[C@@H](CN(C)Cc2ccc(Cl)c(Cl)c2)[C@@H](C)CN([C@H](C)CO)C(=O)c2cc(N(C)C)ccc2O1	-2	48*	-7	3	-5	-16
COc1ccc2c(c1)c(C(=O)OCCN(C)C)c(C)n2C	59*	nt	9	nt	nt	nt
COc1ccccc1N1CCN(/N=C\c2ccccc2)CC1	-6	15	-1	0	-7	-3
C[C@@H]1CN([C@H](C)CO)C(=O)c2cc(N(C)C)ccc2O[C@H]1CN(C)Cc1ccc(-c2ccccc2)cc1	nt	50*	-20	5	-5	18
C=CCn1cccc(/C=C/C(=O)c2ccc(C(C)(C)C)cc2)c1=S	nt	nt	53*	nt	nt	-3
CO[C@@H]1CN(C)C(=O)c2cc(NS(C)(=O)=O)ccc2OC[C@H](C)N(CCC(F)(F)F)C[C@@H]1C	0	-2	9	1	4	13
COc1ccc(NS(=O)(=O)c2ccc3c(c2)CCO3)cc1	-10	1	-5	4	-5	-3
CCOC1=C2[C@H](c3ccc(C)cc3)N(S(=O)(=O)c3ccc(C)cc3)C[C@H]2n2c(=O)n(-c3ccccc3)c(=O)n2C1	-9	0	13	-1	-12	52*
c1ccc(-c2cc3c(N4CCCC4)ncnc3s2)cc1	nt	1	nt	5	-11	4
CN(C)CC#Cc1ccc([C@@H]2[C@H](CO)N3CCCCN(C(=O)CN(C)C)C[C@@H]23)cc1	-1	8	-21	0	88*	10
C[C@@H]1CCCCO[C@H](CN(C)C(=O)C2CCCCC2)[C@@H](C)CN([C@@H](C)CO)C(=O)c2cc(NC(=O)Nc3ccc(F)cc3)ccc2O1	0	5	0	3	-24	-23
COc1ccccc1-n1cnc2cc(NCc3ccccn3)ccc21	9	nt	3	nt	nt	nt
COc1ccc(-c2[nH]c3ccccc3c2SCCN)cc1	-6	10	-27	4	-41	57*
C[C@@H]1CN([C@@H](C)CO)S(=O)(=O)c2ccc(C#Cc3cccc(F)c3)cc2O[C@H]1CN(C)C	-4	7	-17	4	51*	9
O=C(OCc1ccccc1)N1CCC2CC1c1cc(-c3ccc(F)cc3)ccc12 (stereo not drawn)	-12	0	63*	5	-10	5
CC(C)NC(=O)N[C@H]1C=C[C@H](CC(=O)N2CCCCC2)O[C@H]1CO	-2	0	-1	-1	8	2
CCC(=O)N1C[C@H](C)[C@H](OC)CN(C)C(=O)c2ccc(NC(=O)Nc3ccc(Cl)cc3)cc2OC[C@@H]1C	nt	nt	9	nt	nt	-29
SMILES	RAD54 branch	AF4-AF9 inh	PGC1a acetyl inh	ERAP1 inh	RAD52 inh	INS-1E GSIS act
COc1ccc2c3c([nH]c2c1)[C@H](CO)N(CC1CC1)CC31CN(C(=O)c2ccccc2)C1	nt	-1	-1	nt	nt	8
O=C(CSc1n[nH]c(-c2cccs2)n1)NC1CCS(=O)(=O)C1 (stereo not drawn)	10	-8	nt	35*	-11	-3
CN1C(=O)c2cc(NC(=O)c3cncs3)ccc2OC[C@H]2O[C@@H](CC(=O)NCC3CC3)CC[C@@H]21	nt	nt	nt	nt	nt	9
O=C(C1CC1)N1CC(=O)N2[C@H](CO)[C@H](c3ccc(-c4ccccc4F)cc3)[C@H]2C1	nt	0	11	2	-2	18
CC(C)(C)CC(C)(C)N=C1Nc2cc(Cl)c(Cl)cc2NC12C[C@H]1CCC(=O)N3CC[C@@H](C2)[C@@H]13 (stereo partly drawn)	12	8	2	0	-6	nt
CC(=O)c1ccc(OCC(=O)N(C2CCCCC2)C2CCS(=O)(=O)C2)cc1 (stereo not drawn)	nt	0	nt	0	-16	54*
O=C(Nc1ccc2c(c1)[C@@H]1C[C@H](CC(=O)N3CCCCC3)O[C@@H](CO)[C@@H]1O2)C1CCC1	-6	-1	-1	2	-6	2
C/C=C1\COC(C(=O)NCc2ccccc2)(C(F)(F)F)C=C1C=C1CCCCC1 (stereo not drawn)	-9	3	nt	1	-18	141*
CCCCOc1ccc(/C=C/C(=O)OCC(=O)NC2CCS(=O)(=O)C2)cc1OCC (stereo not drawn)	nt	1	nt	2	-10	45*
O=C(O)CCC1(CCC(=O)O)CCCC(CCC(=O)O)(CCC(=O)O)C1=O	-1	2	0	-1	-9	47*
CC1Nc2ncnc(N3CCc4ccccc4C3)c2N(Cc2ccc(Br)cc2)C1=O (stereo not drawn)	1	2	3	8	-41	-14
COC(=O)c1ccc2c(=O)[nH]c(CSc3nc(-c4ccc(F)cc4)cs3)nc2c1	nt	nt	nt	nt	nt	58*
Cc1ccc(C(CC(=O)O)NC(=O)c2ccc(S(=O)(=O)N3CC(C)OC(C)C3)cc2)cc1 (stereo not drawn)	4	-1	-5	5	-10	58*
O=C(c1cccc(F)c1)N1CCCCN2[C@@H](CO)[C@@H](c3ccc(-c4ccc(F)cc4)cc3)[C@@H]2C1	3	8	7	-2	53*	nt
COC(=O)N(C)C[C@H]1OCc2cn(nn2)CCCC(=O)N([C@@H](C)CO)C[C@H]1C	nt	nt	-2	nt	nt	0
Cc1nc2ccccc2c2oc(C(=O)NCCCN3CCCC3=O)cc12	8	-3	-1	0	-4	14
CCC(=O)N1[C@H](CO)[C@H]2c3ccccc3N(S(=O)(=O)c3ccccc3)C[C@H]21	-14	0	3	0	1	14
C[C@H](CO)N1C[C@H](C)[C@@H](CN(C)C(=O)Nc2ccccc2)Oc2ccc(NC(=O)c3ccncc3)cc2C1=O	-9	-3	5	65*!	-6	13
Cc1ccccc1OCc1nc2ccccc2c(=O)n1/N=C/c1c[nH]c2ccccc12	-5	3	nt	0	-27	-1
CCc1ccc2c(c1)cc(CN(Cc1ccco1)C(C)=O)c1nnnn12	nt	3	5	-1	-16	52*
CS(=O)(=O)N1C[C@H](O)COC[C@@H]2O[C@H](CC(=O)NCc3ccc(-c4ccccc4)cc3)CC[C@H]21	0	15	8	-1	58*	-17
